For assay [1], the system named is Vero E6 infected with SARS-CoV-2. Kind of assay: morphology score (similarity to uninfected cells); higher = more like uninfected cells. The settings on record: 24 h.
Assay [2] has the same test system. Kind of assay: SARS-CoV-2 infection rate relative to infected DMSO; higher = more infection, active = 60 or less. Particulars: 24 h.

Where a name gives a salt, the structure may show the parent alone.

The molecule `O=C1[C@@H]2[C@H]3CC[C@H](C3)[C@@H]2C(=O)N1CCCCN1CCN(c2ncccn2)CC1` [tandospirone] (10 µM) registered a morphology score in assay [1] of -0.0978. Moreover, the SARS-CoV-2 infection rate in assay [2] is 99% (inactive).
In the same order, the values of `O=C(NCNC(=O)NC1C(=O)NC(=O)N1CO)NC1C(=O)NC(=O)N1CO` (stereo not given) [imidurea] (10 µM) are -0.0758 and 108% (inactive).
The corresponding values for `CC(C)C[C@H](NC(=O)[C@H](CCCCN)NC(=O)[C@H](CCCNC(=N)N)NC(=O)[C@H](C)NC(=O)[C@H](CO)NC(=O)[C@H](CCCCN)NC(=O)[C@H](CCCNC(=N)N)NC(=O)[C@H](C)NC(=O)CNC(=O)[C@@H](NC(=O)[C@H](Cc1ccccc1)NC(=O)CNC(=O)CNC(=O)[C@@H](N)Cc1ccccc1)[C@@H](C)O)C(=O)N[C@@H](C)C(=O)N[C@@H](CC(N)=O)C(=O)N[C@@H](CCC(N)=O)C(=O)O` [orphanin-fq] (10 µM) are 0.0454 and 112% (inactive).
The molecule `Cn1nnc2c(C(N)=O)ncn2c1=O` [temozolomide] (10 µM) had a morphology score in assay [1] of -0.0949. The SARS-CoV-2 infection rate in assay [2] was 114% (inactive).
In the same order, the values of `CN(C)CCc1c[nH]c2ccc(CS(=O)(=O)N3CCCC3)cc12` [almotriptan] (10 µM) are 0.00995 and 110% (inactive).
The corresponding values for `CN=C(N)NCCC[C@H](N)C(=O)O` [L-monomethylarginine] (10 µM) are 0.197 and 97% (inactive).
In the same order, the values of `CC(C)(C)c1cc(NC(=O)Nc2ccc(-c3cn4c(n3)sc3cc(OCCN5CCOCC5)ccc34)cc2)no1` [quizartinib] (10 µM) are 0.177 and 97.5% (inactive).
`CC(C)(C(=O)O)c1ccc(C(=O)CCCN2CCC(OC(c3ccccc3)c3ccccc3)CC2)cc1` [carebastine] (10 µM) yielded a morphology score in assay [1] of 0.0702. Moreover, in assay [2], the SARS-CoV-2 infection rate is 103% (inactive).
In turn, `O=C(Nc1ccc(Cl)nc1)c1ccc(Cl)cc1` (10 µM) yielded a morphology score in assay [1] of 0.18. Further, the SARS-CoV-2 infection rate in assay [2] is 99.5% (inactive).
On to `CCOC(=O)c1ccccc1OC(=O)CCCCCCCC(=O)Oc1ccccc1C(=O)OCC` (10 µM), for which the morphology score in assay [1] came out at 0.166. Further, the SARS-CoV-2 infection rate in assay [2] is 100% (inactive).
The corresponding values for `CC(C)[C@H]1[C@@H]2CC[C@@H](C2)[C@@H]1N` (10 µM) are 0.109 and 82% (inactive).
The molecule `CC1(C)CCC(C)(C)c2c1cc(C(=O)Nc1cc(F)c(C(=O)O)c(F)c1)c(O)c2Cl` (10 µM) gave a morphology score in assay [1] of -0.137. In assay [2], the SARS-CoV-2 infection rate is 110% (inactive).
In the same order, the values of `C#C[C@]1(O)CC[C@H]2[C@@H]3CCc4cc(OC)ccc4[C@H]3CC[C@@]21C` [mestranol] (10 µM) are -0.00302 and 110% (inactive).
For the molecule `COC(F)(F)C(Cl)Cl` [methoxyflurane] (10 µM), the morphology score in assay [1] turned out to be 0.106. In addition, in assay [2], the SARS-CoV-2 infection rate is 100% (inactive).
In the same order, the values of `CC(=O)N(O)C/C=C/c1cccc(Oc2ccccc2)c1` (10 µM) are 0.0937 and 97.5% (inactive).
In the same order, the values of `CC(=O)c1ccc(S(=O)(=O)NC(=O)NC2CCCCC2)cc1` [acetohexamide] (10 µM) are 0.11 and 100% (inactive).
In the same order, the values of `CN(C)C(=O)COC(=O)Cc1ccc(OC(=O)c2ccc(NC(=N)N)cc2)cc1` [Camostat mesylate] (10 µM) are 0.0371 and 104% (inactive).
For `CCOc1ccc(-n2c([C@@H](C)N(Cc3cccnc3)C(=O)Cc3ccc(OC(F)(F)F)cc3)nc3ncccc3c2=O)cc1` (racemic) (10 µM), the morphology score in assay [1] is 0.181. Further, in assay [2], the SARS-CoV-2 infection rate is 98.8% (inactive).
In the same order, the values of `CS(=O)(=O)OC[C@H](O)[C@@H](O)COS(C)(=O)=O` [treosulfan] (10 µM) are -0.204 and 118% (inactive).
The corresponding values for `O=C(O)CCC/C=C\C[C@@H]1[C@@H](/C=C/[C@@H](O)COc2cccc(Cl)c2)[C@H](O)C[C@@H]1O` (racemic) [cloprostenol-(+/-)] (10 µM) are -0.0265 and 110% (inactive).
In assay [1], `Cc1c(C)c2c(c(C)c1O)CCC(C)(COc1ccc(CC3SC(=O)NC3=O)cc1)O2` (stereo not given) [troglitazone] (10 µM) had a morphology score of 0.342. Also, in assay [2], the SARS-CoV-2 infection rate was 89% (inactive).
Take `Cc1cccc(C)c1NC(=O)CN1CCCCCC1` [pincainide] (10 µM): in assay [1], the morphology score was found to be 0.00868. Also, in assay [2], the SARS-CoV-2 infection rate is 106% (inactive).
In the case of `Cc1cc(Nc2ncc(Cl)c(Nc3ccccc3S(=O)(=O)C(C)C)n2)c(OC(C)C)cc1C1CCNCC1` [ceritinib] (0.833333 µM), the morphology score in assay [1] came out at 0.182. The SARS-CoV-2 infection rate in assay [2] was 104% (inactive).
In turn, `CC1(COc2ccc3c(c2)ncn3-c2ccc3cccc(N4CCC(N)CC4)c3n2)COC1` [crenolanib] (0.833333 µM) came in with a morphology score in assay [1] of -0.0592. Moreover, in assay [2], the SARS-CoV-2 infection rate is 99.5% (inactive).
The corresponding values for `CC(C)n1nc(C#Cc2ccccc2)c2c(N)ncnc21` (10 µM) are 0.471 and 69.5% (inactive).

The values are drawn from the supplement of paper PMC13380429.
